Most compounds without a hit are left out; they make up all but 3.4% or so of the library.
IMPase inh = qHTS Assay for Identifying the Cell-Membrane Permeable IMPase Inhibitors; Inositol monophosphatase 1 (Rattus norvegicus), P97697; CHO-M1 cells, IP1 accumulation, HTRF TR-FRET ratio; inhibition (IP1 accumulation), % at 46.1 µM; 120,000 tested, under 10 active; active = well fitted curve in the direction sought with a large enough effect in the signal ratio, not every such curve was filed as active; inconclusive = small, poorly fitted or top-dose-only effect, or a change in a side signal; inactive = no such curve, though single readings can be large or run the other way; the % refers to the signal ratio;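 note: cells stimulated with carbachol in lithium chloride buffer; plate controls were DMSO basal wells for no effect and reference inhibitor wells for full effect; higher means more IMPase inhibition seen as more IP1 and lower FRET ratio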
Target sequence (P97697 whole entry, looked up): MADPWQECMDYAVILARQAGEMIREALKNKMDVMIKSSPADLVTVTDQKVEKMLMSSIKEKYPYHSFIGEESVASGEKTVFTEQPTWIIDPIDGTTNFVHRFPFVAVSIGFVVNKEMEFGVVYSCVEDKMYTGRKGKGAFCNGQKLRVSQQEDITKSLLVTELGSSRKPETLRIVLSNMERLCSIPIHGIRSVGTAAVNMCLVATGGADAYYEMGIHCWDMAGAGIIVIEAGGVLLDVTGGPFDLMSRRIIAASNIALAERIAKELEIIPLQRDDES
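In this qHTS, compounds (final up to 46 uM) act on CHO-M1 cells that are then activated through the M1 receptor with carbachol, in pH 7.4 buffer containing 50 mM LiCl, for 30 min. IP1 accumulation is quantified by the IP-One immunoassay.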
PNC inhibitor = High Content Assay for Compounds that inhibit the Assembly of the Perinucleolar Compartment | activity change (PNC), negative = inhibition, % at 10 µM | PC3M PTB-GFP, PNC prevalence imaging, 16 h; hits give low values | 140,000 compounds, 3.1% hits | AID 2417, 2010;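 active = readout at or below -70, meaning at least 70% loss of cells showing the perinucleolar compartment, a nuclear body marking cancer cells; inconclusive = readout between -30 and a set limit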;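 note: plate controls were DMSO wells for no effect and camptothecin positive control wells for full effect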
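Compounds are pinned in duplicate onto adhered PC3M cells stably expressing GFP-tagged PTB and incubated 16 h at 37 C. Cells are then fixed, nuclei stained with Hoechst, and PNC-positive cells counted.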
NPSR antagonist = qHTS Assay for Antagonists of the Neuropeptide S Receptor: cAMP Signal Transduction; Q6W5P4; CHO-NPSR cells, cAMP TR-FRET, antagonist mode; Potency, µM (titrated, usually from 38.3 µM), without a hit: at the top dose activity change, negative = inhibition, hits mostly inhibitors; 220,000 compounds, 1% hits; note: potency is the fitted concentration of half-maximal effect; % is set by controls: 0 for no effect and ±100 for the full control effect; nearly all actives have a fitted effect of over 50% in size
Target sequence (Q6W5P4 whole entry, looked up): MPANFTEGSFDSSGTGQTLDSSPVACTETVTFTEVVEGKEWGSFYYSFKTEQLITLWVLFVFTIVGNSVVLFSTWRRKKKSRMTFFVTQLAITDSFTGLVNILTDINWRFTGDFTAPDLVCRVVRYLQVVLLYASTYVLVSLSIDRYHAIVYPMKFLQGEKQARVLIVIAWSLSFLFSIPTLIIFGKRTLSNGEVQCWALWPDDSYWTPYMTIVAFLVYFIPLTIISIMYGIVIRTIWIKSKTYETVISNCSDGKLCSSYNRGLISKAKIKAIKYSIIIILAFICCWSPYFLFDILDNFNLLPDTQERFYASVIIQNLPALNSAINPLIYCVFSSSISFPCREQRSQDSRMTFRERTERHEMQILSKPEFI
HTT aggregate = qHTS Multiplex Assay to Identify Dual Action Probes in a Cell Model of Huntington: Aggregate Formation (GFP) | PC12 HttQ103-GFP aggregates, Acumen cytometry, 40 h | Potency, µM (series often up to 46.1 µM), for the others: at the top dose activity change, negative = inhibition, usual class: inhibitors | 220,000 compounds, 1.1% hits | AID 1688, 2009; note: potency is the fitted concentration of half-maximal effect; % is set by controls: 0 for no effect and ±100 for the full control effect; nearly all actives have a fitted effect of over 60% in size
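Read-out: GFP aggregate count by laser scanning cytometer (488 nm excitation, 500-530 nm emission, 1–25 µm objects >6 SD above background). Cells: PC12, inducible HTTex1-Q103-GFP, 100 nM tebufenozide; compounds titrated.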
HTT ATP protect = qHTS Multiplex Assay to Identify Dual Action Probes in a Cell Model of Huntington: Cytoprotection (ATP); PC12 HTT-Q103 induced, cytoprotection, ATP luminescence, 40 h; Potency, µM (titrated, usually from 56.4 µM), without a hit: cytoprotection (ATP increase), actives largely listed as activators; AID 1471, 2008; 230,000 compounds, 0.14% hits; note: potency is the fitted concentration of half-maximal effect; % of control where 0% means no effect; nearly all actives have a fitted effect of over 45% in size
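Cells were plated at 1500 per well in phenol red-free DMEM with 5% equine and 5% calf serum. Tebufenozide (100 nM final) and compounds were added, then ATPlite reagent, and luminescence was read.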
IMPase Li cell = qHTS Assay for Identifying the Cell-Membrane Permeable IMPase Inhibitors: Potentiation with Lithium. AID 1457, 2008. 210,000 compounds, 0.35% hits. CHO-M1 cells, IP1 TR-FRET (IP-One), carbachol + lithium. Potency, µM (highest dose often 59.4 µM), inactives show at the top dose activity, negative = IMPase inhibition, actives largely listed as inhibitors;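 note: IP1 builds up when IMPase is blocked and the TR-FRET signal falls; potency is the fitted concentration of half-maximal effect; plate controls were basal vehicle for no effect and high inhibitor control for full effect; nearly all actives have a fitted effect of over 50% in size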
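CHO cells stably expressing M1 receptor (2000/well, cultured 16–30 h) treated 30 min at 37C with compound plus low lithium. Cytosolic IP1 by TR-FRET (665/620 ratio and 620 channel) after 10 min lysis; AC50 by Hill fit.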
* marks the source's active call; other numbers are inactive results; ? = inconclusive; / = no result given; [ ] = another dose, or the depositor's remark. Unless noted, calls come from the whole dose curve; as a rule, active = well fitted curve in the direction sought with a large enough effect; inconclusive = small, poorly fitted or top-dose-only effect, or another doubt; inactive = no such curve, though single readings can be large; an effect the other way counts as inactive or inconclusive.

SMILES	IMPase inh	PNC inhibitor	NPSR antagonist	HTT aggregate	HTT ATP protect	IMPase Li cell
Cc1cc(C(N)=O)c2ccccc2n1	-3	?	5%[46.1 µM]	-3%	-26%	-5%[38.3 µM]
COc1cc(C(N)=O)ccc1OCc1ccccc1	2	3	-12%[46.1 µM]	4%	-29%	-2%[38.3 µM]
c1ccc2nc(-c3nc4ccccc4o3)ccc2c1	7	-107*	-26%[46.1 µM]	-7%	-67%[10 µM]	33%[38.3 µM]
CCOC(=O)C1=C(C)NC(=O)NC1c1ccc(OC(=O)c2ccco2)cc1 (stereo not drawn)	9	16	6%	13%	-7%[10 µM]	3%
CC1Nc2ccccc2C(=O)N1NC(=O)c1ccc(Br)cc1 (stereo not drawn)	/	/	7%	?	-10%	-2%
O=C1c2ccsc2SCCN1Cc1c(Cl)cccc1Cl	7	-14	?	22µM*	-99%[10 µM]	28%[38.3 µM]
CC(C)CNC(=S)N1CCC(C(=O)c2ccc3c(c2)OCCO3)CC1	/	/	-6%	9%[9.22 µM]	-9%[10 µM]	12%
CCN(CC)CCN(C)C1CCC(c2ccccc2)CC1 (stereo not drawn)	/	?	34%	20%	-13%[10 µM]	1%
Cc1ccc(C(=O)OCC(=O)NCc2cccs2)c(C)c1	/	/	-2%	6%	-27%	3%
Nc1nc(Nc2ccccc2)sc1C(=O)c1ccccc1	/	/	-43%	16%[9.22 µM]	?	/
CCCCCCOc1ccc(C(CC(=O)O)C(N)=O)cc1 (stereo not drawn)	-12	-104*	-7%[46.1 µM]	-19%	-27%	-8%[38.3 µM]
O=C1C2C3c4ccccc4C(c4ccccc43)C2c2nc3ccccc3n21 (stereo not drawn)	6	-100*	?	9%	-10%[10 µM]	15%
COc1ccc(C(=O)c2ccc(N3CCN(C(=O)c4ccc(F)cc4)CC3)c(F)c2)cc1Br	6	-26	?	13µM*	-49%	0%[38.3 µM]
Cc1ccccc1-c1ccc2ncnc(N(C)C)c2c1	/	/	/	/	-81%	6%
CCC(=O)NC(/C=C/c1ccccc1)c1cc([N+](=O)[O-])c2cccnc2c1O (stereo not drawn)	-2	?	21%	?	-46%[10 µM]	1%
Cc1noc(C)c1CSCC(=O)N1CCN(c2ccc(F)cc2)CC1	9	10	-14%[46.1 µM]	7.9µM*	8%[10 µM]	-4%[38.3 µM]
CCOc1cc(NC(=S)NCCCN2CCOCC2)c(OCC)cc1NC(=O)C1CCCCC1	/	/	10%	-3%[9.22 µM]	-9%[10 µM]	10%
CCCC(=O)Nc1nc(C)c(-c2csc(Nc3cc(OC)ccc3OC)n2)s1	5	-19	-17%[46.1 µM]	?	-59%	24%[38.3 µM]
N#Cc1c(NCc2ccccc2)ccnc1NCc1cccnc1	-8[1.84 µM]	-106*	-7%[46.1 µM]	22µM*	11%[10 µM]	44%[38.3 µM]
O=c1oc2cc(O)c(Cl)cc2c2ccccc12	/	-6	7.9µM*	-18%	36%[10 µM]	7.1µM*
COc1ccccc1CN(Cc1nc2ccccc2c(=O)[nH]1)C(=O)Nc1ccccc1C	3	-115*	-22%[46.1 µM]	-17%	-23%	30%[38.3 µM]
CCOc1ccc(C(=O)N/N=C/c2cccc3cccnc23)cc1	5	15	-14%[46.1 µM]	3.5µM*	-64%	-17%[38.3 µM]
CCN(CC)CCCNC(=O)CSc1nc2c(c(C(F)(F)F)n1)CCc1ccccc1-2	/	/	8%	9%[9.22 µM]	9%[10 µM]	24%
CCOc1ccc(OCC)c(NC(=O)CN(c2ccc(C)cc2)S(=O)(=O)c2c(C)noc2C)c1	14	18	?	-11%	-11%[10 µM]	13%[38.3 µM]
CCCCCc1cc(=O)oc2c(C(CCN3CCCC(C)C3)c3cc(OC)c(OC)c(OC)c3)c(OC)cc(OC)c12 (stereo not drawn)	/	/	6.3µM*	-9%[9.22 µM]	-28%[10 µM]	/
SMILES	IMPase inh	PNC inhibitor	NPSR antagonist	HTT aggregate	HTT ATP protect	IMPase Li cell
CN(C)c1ccc(-c2ccc3ncnc(-n4ccnc4)c3c2)cc1	/	/	/	/	3.2µM*	6%
CN1CC=C2C(C#N)=C(N)C(C#N)(C#N)[C@H](c3cccs3)[C@H]2C1	-13	-94*	3%[46.1 µM]	-30%	14%[10 µM]	4%
CNC(=S)N/N=C1\CC(c2ccccc2)Oc2ccccc21 (stereo not drawn)	/	/	-32%	8%	-7%	12%
Cc1nc(N2CCN(c3ccccc3)CC2)nc2c1C(=O)CCC2	24	?	-12%[46.1 µM]	?	-16%[0.074 µM]	30%[38.3 µM]
COc1cccc(/C=N/Nc2cc(-n3nc(C)cc3-c3ccccc3)ncn2)c1O	/	-100*	14%	?	-89%[10 µM]	13%
C[C@@H](C(=O)Nc1ccc2ccccc2c1)[C@@H]1C[C@@]1(C)[C@@H](NC(=O)c1cnccn1)c1ccccc1	/	-20	-15%	17%	-52%	-2%
CCN(C(=O)CN(C)Cc1cccc(Cl)c1Cl)c1c(N)n(Cc2ccccc2)c(=O)[nH]c1=O	2	-98*	12%[46.1 µM]	3%	10%[10 µM]	5%
C/C(=N\Nc1ccc(C(F)(F)F)cn1)c1ccc(S(=O)(=O)NCc2ccco2)cc1	/	14	-25%	-7%	28%[0.074 µM]	13%
CCSc1nc(O)cc(=O)[nH]1	/	/	21%	5%[9.22 µM]	17%[10 µM]	/
CCCS(=O)(=O)NCCc1cc2cc(C)c(C)cc2[nH]c1=O	-5	-100*	2%[46.1 µM]	-15%	1%[10 µM]	4%
CCOC(=O)CC(C(=O)OCC)C1CCCCC1=O (stereo not drawn)	/	/	/	/	12%	-7%
COc1cccc(-c2nc(CS(=O)(=O)CC(=O)Nc3cc(C)ccc3C)c(C)o2)c1	-5	-119*	-13%	11%	-6%	5%
CCNc1ncc2nc(-c3cccs3)c(=O)n(Cc3cccc(OC)c3)c2n1	/	/	/	/	-25%	2µM*
CN1CCCC(CC2Oc3ccccc3Sc3ccccc32)C1 (stereo not drawn)	/	-6	2%	?	-22%[10 µM]	16%
COc1cc(NC(=O)CN2CC(c3ccccc3)CC2=O)cc(OC)c1 (stereo not drawn)	-6	-9	-14%[46.1 µM]	-20%	-15%	9%
CCOc1ccc(-c2nc(-c3cccnc3)no2)cc1	-1	-100*	-7%[46.1 µM]	-9%	-34%[10 µM]	7%
CC1(C)CC(=O)C(C=NCCN2CCN(CCCCS(=O)(=O)O)CC2)=C(O)C1	-8[1.84 µM]	?	-4%[46.1 µM]	6%	-16%[10 µM]	12%[38.3 µM]
CC(C)(C)NC(=O)c1cccc(NC(=O)c2ccco2)c1	0	-100*	4%[46.1 µM]	0%	20%[10 µM]	1%
CC(C)CCNC(=S)Nc1ccc([N+](=O)[O-])cc1	/	-19	-34%	20µM*	30%[0.074 µM]	14%
c1nc(NCC2(N3CCOCC3)CCCCC2)c2ccsc2n1	10	-100*	9%[46.1 µM]	-16%	-21%[0.074 µM]	14%
CCOC(=O)c1sc2nc(CC(=O)OC)nc(N3CCN(c4ccc(OC)cc4)CC3)c2c1C	1	-100*	32µM*	-5%	1%	62%[38.3 µM]
